# Over roughly 18,000 sequences, “log2 normalized intensity” has its median near 0.39; the highest 2% begin near 6.6. The full list was thinned out, with the highest values kept by preference.
# Target: T1, HNF4alpha2 (COS-7 nuclear extract) (Homo sapiens, UniProt P41235 1-474)
# T1 sequence: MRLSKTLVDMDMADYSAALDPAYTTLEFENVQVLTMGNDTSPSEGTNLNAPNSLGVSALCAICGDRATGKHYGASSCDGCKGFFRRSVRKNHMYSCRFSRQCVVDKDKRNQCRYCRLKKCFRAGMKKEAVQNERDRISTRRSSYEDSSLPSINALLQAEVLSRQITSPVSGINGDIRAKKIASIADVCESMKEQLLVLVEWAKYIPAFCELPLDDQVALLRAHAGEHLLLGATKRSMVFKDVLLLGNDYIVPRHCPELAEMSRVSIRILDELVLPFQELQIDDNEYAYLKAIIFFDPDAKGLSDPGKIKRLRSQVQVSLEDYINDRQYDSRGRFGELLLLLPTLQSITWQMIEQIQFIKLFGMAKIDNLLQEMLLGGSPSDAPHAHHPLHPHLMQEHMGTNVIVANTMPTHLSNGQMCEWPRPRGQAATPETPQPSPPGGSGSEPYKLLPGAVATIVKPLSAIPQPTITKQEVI
# Assay: protein-binding microarray; COS-7 nuclear extract on double-stranded Agilent 4x180k PBM; binding buffer, salt, pH and temperature not given in the material; high values mean tight binding
# Details: chain copies: 2; label: 3' end of strand 1 on the slide; dsDNA, one strand shown
# Method in brief: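 Binding signal was defined as the normalized, background-corrected gProcessedSignal reported by Agilent software. It came from nuclear extracts of COS-7 cells transiently transfected with a human HNF4α isoform expression vector, applied to a custom Agilent SurePrint G3 4x180k array. That array held ~44,000 test sequences in quadruplicate as double-stranded ~60-nt oligonucleotides, and bound HNF4α was imaged at 2-µm resolution on an Agilent G2565CA scanner.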
row,Sequence,binding signal [log2 normalized intensity]
1,CCTTGGATCTCCTGCACCTGAACTTTGCTCGCCTAGGGAGATTAGAGTATCGGTCGA,6.35
2,CTTTCTATCAGCTCTCCGTGGACTTTGCCCGCCTAGGGAGATTAGAGTATCGGTCGA,9.49
3,AGTGGTTTAAAAACTTATCTTGTGACCTTTGCCTAGGGAGATTAGAGTATCGGTCGA,6.81
4,TGTCGTTTGCTTAGTCTTATCTGAGGTGCCGCCTAGGGAGATTAGAGTATCGGTCGA,0.932
5,CAGGACTGCGTAACTTACAGTGCACTTTGAGCCTAGGGAGATTAGAGTATCGGTCGA,4.9
6,TCTTATGTCCCTCCTGACCTTTGGACTTGAGCCTAGGGAGATTAGAGTATCGGTCGA,10.3
7,TAGATAAGAGCTGAGGAAGTGCTGACCTTTGCCTAGGGAGATTAGAGTATCGGTCGA,5.77
8,CTTTGGACTTTTGAACTAAGGCTGGAATGAGCCTAGGGAGATTAGAGTATCGGTCGA,2.92
9,TGGATCATGTGTCTGAGCAAGTTTCCTCCTGCCTAGGGAGATTAGAGTATCGGTCGA,-0.544
10,GACTTTGAACTTCATGTGTGGTGCAGATTCGCCTAGGGAGATTAGAGTATCGGTCGA,1.97
11,CATTAAGCTTAGCGTTATCAAACCAAATATGCCTAGGGAGATTAGAGTATCGGTCGA,-0.0208
12,CATGCAATCACACTAATCTGTCAGAAAACCGCCTAGGGAGATTAGAGTATCGGTCGA,-0.731
13,GGGATGGACTTTGGCCCTCAGCCCAATGTGGCCTAGGGAGATTAGAGTATCGGTCGA,6.2
14,AAGCAAACAAAACACGGACTTTGAAGCTCCGCCTAGGGAGATTAGAGTATCGGTCGA,1.95
15,CTCCTGTTTGTATTCCTTGTCCTTGACCCTGCCTAGGGAGATTAGAGTATCGGTCGA,4.35
16,AGCCCCACAGAGCAAAGGTCATGCATAGAAGCCTAGGGAGATTAGAGTATCGGTCGA,4.52
17,GGGCATGGACTTTGGAATTAAGGAGATTTGGCCTAGGGAGATTAGAGTATCGGTCGA,4.96
18,GGTCAACACAATCTGATAGTTGATTGATTGGCCTAGGGAGATTAGAGTATCGGTCGA,0.627
19,TCTAAGACATAACACAGGTGACCTTTGCTCGCCTAGGGAGATTAGAGTATCGGTCGA,8.37
20,TGGAGCATGACCCTTTGCAGGTGGGAGAGGGCCTAGGGAGATTAGAGTATCGGTCGA,0.139
21,AAGGAGCTTGGGAAGACAGATGTGATATTCGCCTAGGGAGATTAGAGTATCGGTCGA,-0.781
22,TAATCAGCTTAAGCATACAGATTACATCTCGCCTAGGGAGATTAGAGTATCGGTCGA,-0.798

row,Sequence,binding signal [log2 normalized intensity]
1,CTATCATTATCTCTCACTGCAGAAACTCTGGCCTAGGGAGATTAGAGTATCGGTCGA,1.35
2,GTGGGAGAGCAAGGGTCAAGGGTCATTTGTGCCTAGGGAGATTAGAGTATCGGTCGA,6.7
3,TGAGTATCCAAAGGTCAGTGACAAATGTCAGCCTAGGGAGATTAGAGTATCGGTCGA,3.65
4,CCTTGACCCTTCCTCCCATTTGCTGCTCTAGCCTAGGGAGATTAGAGTATCGGTCGA,2.08
5,TGCCCCAGGAATGCCTTTTCTTTCATGTTGGCCTAGGGAGATTAGAGTATCGGTCGA,1.43
6,CTTTGGAACCTGCCCTCTGTCCCATGGTGTGCCTAGGGAGATTAGAGTATCGGTCGA,2.48
7,TGATCCATTCTACCCCTGTGGTTGACCTTTGCCTAGGGAGATTAGAGTATCGGTCGA,7.8
8,GCAGATGGGCAGCACTGTGATTTGTTCAGGGCCTAGGGAGATTAGAGTATCGGTCGA,0.439
9,CCTCCTAATCACTGCCCTTTGGTGCCTCTTGCCTAGGGAGATTAGAGTATCGGTCGA,2.28
10,GCCACCTTGGTGAGAGATTAAACATGCTCTGCCTAGGGAGATTAGAGTATCGGTCGA,0.469
11,ATTCCCTCCAGCAGGGGATGCCCTTTGACCGCCTAGGGAGATTAGAGTATCGGTCGA,8.91
12,CAGGCTGTTTTCCTATAGATTTGTTAAATCGCCTAGGGAGATTAGAGTATCGGTCGA,1.13
13,CCCTCGACCTTTGCCCTCCATAAGGGGGAGGCCTAGGGAGATTAGAGTATCGGTCGA,6.24
14,GGTGAACTTTGAGACTATCCTTGGACCGCAGCCTAGGGAGATTAGAGTATCGGTCGA,2.51
15,AGGAGTGTCTTTCTCCTTGAACACAGTGTTGCCTAGGGAGATTAGAGTATCGGTCGA,1.25
16,TTACTGGACTTGATCCATTCTACCCCTGTGGCCTAGGGAGATTAGAGTATCGGTCGA,2.73
17,CCCACCCCCACGCCCCCCAGCGGAAGTCCAGCCTAGGGAGATTAGAGTATCGGTCGA,6.97
18,AGTCCAGACAAGTCCCAAGTATTTTCAGCCGCCTAGGGAGATTAGAGTATCGGTCGA,-0.962
19,ACTGCTCCAGTGGACATTGGCCCTTTGACCGCCTAGGGAGATTAGAGTATCGGTCGA,5.99
20,CCAGGTTCCAAAGGTCACCCGTATTCCTTAGCCTAGGGAGATTAGAGTATCGGTCGA,6.63
21,CCTCCTGCCCTATGTCCTCCAGCTCTTGGGGCCTAGGGAGATTAGAGTATCGGTCGA,1.53
22,ACTGCTTACCCTGCAGTGTGACCTTTGCCTGCCTAGGGAGATTAGAGTATCGGTCGA,7.83

row,Sequence,binding signal [log2 normalized intensity]
1,TACTTTGCTTCCAAGTTATGCAGACCTTTGGCCTAGGGAGATTAGAGTATCGGTCGA,2.14
2,GCAAGCTTGACCTTTGATCCAGGCTCAGTGGCCTAGGGAGATTAGAGTATCGGTCGA,7.48
3,ACATGAGCTAGTGCTAAAGGTCATATCCAAGCCTAGGGAGATTAGAGTATCGGTCGA,4.2
4,AAACTTATCTTGTGACCTTTGACTCATTATGCCTAGGGAGATTAGAGTATCGGTCGA,6.43
5,CCTTTGACCTTCGGCTTCCCCAGAGAAAGAGCCTAGGGAGATTAGAGTATCGGTCGA,3.03
6,CCATTCTTGAGGACAGGCCAAATCCAGTAAGCCTAGGGAGATTAGAGTATCGGTCGA,-0.994
7,TGGAAGTCGCCGTGAGGTTATTTGCAGACTGCCTAGGGAGATTAGAGTATCGGTCGA,0.0984
8,AGCAATTCAAATTCTTTGCCATGACCTTTGGCCTAGGGAGATTAGAGTATCGGTCGA,5.51
9,CTCTCCCTCCTCTCTGAGCAGTCAAACTGGGCCTAGGGAGATTAGAGTATCGGTCGA,1.96
10,CCGTCCTGTCCTGGACTTTCCTTTGTTGGGGCCTAGGGAGATTAGAGTATCGGTCGA,2.3
11,CTCTAGGGTAGATAAGGATGGATCAAAGGAGCCTAGGGAGATTAGAGTATCGGTCGA,-0.461
12,AGGTGACCTTTGCTCCGGTTCCCAATAAGTGCCTAGGGAGATTAGAGTATCGGTCGA,5.06
13,TGCAGCAAAACTTTAGGACTTTGAACCTTGGCCTAGGGAGATTAGAGTATCGGTCGA,8.63
14,CAGAACAAAGTCCAGTAAGGACAGTTCCAGGCCTAGGGAGATTAGAGTATCGGTCGA,2.29
15,CGGGTGAAGGTTAAATAGCTCATTAAGCTTGCCTAGGGAGATTAGAGTATCGGTCGA,-0.974
16,GGAGACCACTGGTGTAAGCTCTGGAGTCCAGCCTAGGGAGATTAGAGTATCGGTCGA,0.767
17,CAAATGAATAATCCCCTCCTGGACTTTGGTGCCTAGGGAGATTAGAGTATCGGTCGA,4.73
18,AAAAAACCCTAGAGATGTACACAGTTCAAAGCCTAGGGAGATTAGAGTATCGGTCGA,-0.874
19,CAGTTGACCTTTGAACACCACAAGTTTGAAGCCTAGGGAGATTAGAGTATCGGTCGA,6.31
20,GTAAACTCCCTTTGATGCGGTCAGAGTTCAGCCTAGGGAGATTAGAGTATCGGTCGA,3.08
21,CTTTGTTTACTTAACCTTTGATCATATGCAGCCTAGGGAGATTAGAGTATCGGTCGA,5.18
22,TGGACTTTGATCCTGATGACTGCAGAGCTTGCCTAGGGAGATTAGAGTATCGGTCGA,5.26

row,Sequence,binding signal [log2 normalized intensity]
1,AAAGGGCAAAGGTCAGCTCATTCCCTAGGGGCCTAGGGAGATTAGAGTATCGGTCGA,6.27
2,CTCTTTTCTTTGTACCGTATTTCAGACCACGCCTAGGGAGATTAGAGTATCGGTCGA,2.19
3,AAGACAGGGGCTATTTCTGACCTTTGCACCGCCTAGGGAGATTAGAGTATCGGTCGA,9.65
4,ACACTGCCATTTAAAAGTTTCCCTTGATCAGCCTAGGGAGATTAGAGTATCGGTCGA,0.876
5,CCTGCCTCTCCTCTGAGCTTCATCCTGACCGCCTAGGGAGATTAGAGTATCGGTCGA,1.62
6,TTGTCAGTGCCCTATACAGACCTTTGTATAGCCTAGGGAGATTAGAGTATCGGTCGA,2.96
7,CCCTCCCTAAATCCAGAGGTATTTGGCCCAGCCTAGGGAGATTAGAGTATCGGTCGA,1.59
8,GGGGCAGAGTGAGCAGCACTTTTGGAGTTTGCCTAGGGAGATTAGAGTATCGGTCGA,1.51
9,ATGCATAGAAGTATGTCTGGGATTTGAAGGGCCTAGGGAGATTAGAGTATCGGTCGA,-0.542
10,CTGTGCTTTGTTTACTTAACCTTTGATCATGCCTAGGGAGATTAGAGTATCGGTCGA,7.05
11,TTGCACTGCTCAGGGTGGGGTCTCGCTGCTGCCTAGGGAGATTAGAGTATCGGTCGA,-0.755
12,TTGCCCCTTTGACCCTCGGGCCTCCCTAGAGCCTAGGGAGATTAGAGTATCGGTCGA,3.97
13,TTTGGAATTTGACCTCATTTGCTCCCAGTGGCCTAGGGAGATTAGAGTATCGGTCGA,3.85
14,CACTGGCTCTGGGGTCAAAGTCCCCTGAGCGCCTAGGGAGATTAGAGTATCGGTCGA,7.16
15,TCCCTCTGCTCCCCTGGCCTCACCCTTGTCGCCTAGGGAGATTAGAGTATCGGTCGA,2.72
16,TTGAAAGGGACTTAGAATCGAATTGTGAAAGCCTAGGGAGATTAGAGTATCGGTCGA,-0.196
17,TAACCCTACAGTCCTGCCACATCCCCCACAGCCTAGGGAGATTAGAGTATCGGTCGA,4.26
18,TAAGACTAACCTTTGACCATCCACGGATGCGCCTAGGGAGATTAGAGTATCGGTCGA,4.62
19,AAAGGCGTTTGCTCCCATCCCCCCAAAGGCGCCTAGGGAGATTAGAGTATCGGTCGA,4.99

# From PMC10726135, “HNF4α isoforms regulate the circadian balance between carbohydrate and lipid metabolism in the liver”
